Measured values as given in PubChem BioAssay.
Active and inactive are the calls of the source.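 The calls were made as follows, unless noted: active = inhibition of the reporter signal at or above 50%; inactive = inhibition below 50%.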

What was measured:
[1] = inhibitors of TNFa-induced NFkB p65 translocation, primary screen, imaging, HUVEC, MLSMR starter and 10KST1 sets (AID 438;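 active = inhibition above 20% together with a positive visual image hit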;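 also: compound added about 3h40 before a 20 min TNFalpha stimulation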;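 as to inhibition: signal is the nuclear over cytoplasmic p65 intensity ratio per well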); settings: HUVEC TNFa-induced p65 nuclear translocation; cell count: measured here: nuclei count (cytotoxicity indicator), at 2.08 µM; inhibition: at 2 µM, stronger effect = higher value, 0% TNFa-plus-vehicle, 100% no-TNFa wells
[2] = inhibitors of mutant huntingtin aggregation, primary screen, imaging, exon1htt(103Q)mCFP cells, high-content imaging (AID 483;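 active = visual image review flags a hit and inhibition of aggregation exceeds 20%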;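 also: compound exposure lasted 3 days before fixation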;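 as to nuclei count: percent of the per-plate median nuclei count of sample wells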); settings: exon1htt(103Q)mCFP cell line, aggregate imaging, at 2 µM; inhibition of aggregation: stronger effect = higher value; nuclei count: measured here: cell count, toxicity
[3] = inhibitors of E-selectin induction by TNFa, primary screen, imaging, HUVEC, immunofluorescence, MLSMR starter and 10KST1 sets (AID 487;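 active = visually confirmed hit in the image check and inhibition above 20%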;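 as to inhibition: signal is fraction of cell area covered by stained E-selectin grains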;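 as to nuclei count: 100% = median nuclei count of all wells on the same plate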); settings: HUVEC TNFalpha-induced E-selectin immunofluorescence imaging, at 2 µM; inhibition: stronger effect = higher value; nuclei count: measured here: cell number, toxicity
[4] = biological target: Voltage-gated potassium channel subunit beta-2 (Rattus norvegicus) (UniProt P62483); experiment: KvBeta enzyme negative modulators, primary screen, biochemical, NADPH fluorescence (AID 622;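 active = fluorescence slope higher than the sample average by over 3 SD, cut at about -0.22 in these data, passing the limit was not always enough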;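 also: slope of raw intensity against log time taken from 70 to 1610 s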); settings: recombinant KvBeta, 4-cyanobenzaldehyde reduction, at 10 µM, stronger effect = higher value
Sequence of Voltage-gated potassium channel subunit beta-2 (Rattus norvegicus) (P62483 whole entry, looked up): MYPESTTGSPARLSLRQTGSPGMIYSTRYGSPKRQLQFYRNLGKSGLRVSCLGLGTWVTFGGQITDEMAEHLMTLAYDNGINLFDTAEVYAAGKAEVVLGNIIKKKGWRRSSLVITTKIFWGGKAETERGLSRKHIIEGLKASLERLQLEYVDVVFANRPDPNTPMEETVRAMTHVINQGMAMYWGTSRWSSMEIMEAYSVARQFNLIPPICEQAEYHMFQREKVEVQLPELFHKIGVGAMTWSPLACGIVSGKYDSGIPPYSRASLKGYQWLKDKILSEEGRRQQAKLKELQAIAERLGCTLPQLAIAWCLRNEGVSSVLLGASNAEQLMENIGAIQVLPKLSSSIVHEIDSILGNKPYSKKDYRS

[5] = biological target: Voltage-gated potassium channel subunit beta-2 (Rattus norvegicus) (UniProt P62483); experiment: KvBeta positive modulators, primary screen, biochemical, NADPH fluorescence (AID 623;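 active = NADPH fluorescence slope more negative than the mean of all samples by about 3 SD, 99.7% confidence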;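 also: fluorescence intensity change per second fitted from 20 to 320 s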); settings: Recombinant KvBeta, NADPH fluorescence decrease slope, 10 min; at 10 µM; stronger effect = lower value
[6] = biological target: Alpha-2C adrenergic receptor (Homo sapiens) (UniProt P18825); experiment: modulators of alpha2C/GIRK thallium flux, primary screen, cell-based, HEK293 alpha2C/GIRK1/2 (AID 624;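 active = fluorescence slope after compound addition differing from the mean of all screened samples at 99.7% confidence, in either direction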;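 also: slope of fluorescence ratio to pre-addition baseline per second over 15 to 24 s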); settings: thallium flux BTC fluorescence, at 10 µM, actives lie on both sides
Sequence of Alpha-2C adrenergic receptor (Homo sapiens) (P18825 whole entry, looked up): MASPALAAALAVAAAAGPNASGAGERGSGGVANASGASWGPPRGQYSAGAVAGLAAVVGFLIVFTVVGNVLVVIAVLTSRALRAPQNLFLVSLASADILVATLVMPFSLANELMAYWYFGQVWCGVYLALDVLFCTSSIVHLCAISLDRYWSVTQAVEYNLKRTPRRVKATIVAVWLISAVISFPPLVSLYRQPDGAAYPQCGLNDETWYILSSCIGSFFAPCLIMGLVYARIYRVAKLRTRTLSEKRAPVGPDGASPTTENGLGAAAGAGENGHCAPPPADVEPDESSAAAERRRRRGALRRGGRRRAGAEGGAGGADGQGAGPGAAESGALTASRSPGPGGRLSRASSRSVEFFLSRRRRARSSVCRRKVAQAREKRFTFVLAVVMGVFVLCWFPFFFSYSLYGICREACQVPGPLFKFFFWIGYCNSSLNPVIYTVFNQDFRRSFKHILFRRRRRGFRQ

[7] = inhibitors of Sendai virus-induced IRF3 signaling, primary screen, TLR/RLR signaling modifier project, cell-based, Sendai virus stimulus, luciferase, 10K MLSCN set (AID 602276;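 active = inhibition at or above 50% at 10 µM; inactive = inhibition below 50%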;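 also: firefly luciferase from ISG56 promoter only with Renilla not read in this screen; 0% = Sendai virus plus DMSO and 100% = medium plus DMSO without virus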); settings: HEK293 RL24 IRF3 luciferase reporter, at 10 µM, stronger effect = higher value
[8] = inhibitors of poly I:C-induced TLR3 signaling, primary screen, cell-based, poly I:C stimulus, luciferase, 10K MLSCN set (AID 602277); settings: HEK293-TLR3 RL24 IRF3 luciferase reporter, at 10 µM, stronger effect = higher value

SMILES	cell count [1]	inhibition [1]	inhibition of aggregation [2]	nuclei count [2]	inhibition [3]	nuclei count [3]	fluorescence slope [4]	NADPH fluorescence slope [5]	slope [6]	inhibition [7]	inhibition [8]
CCOC(=O)N1CCN(c2c(NCC3CCN(Cc4cccc(C)c4)CC3)c(=O)c2=O)CC1	577	-2.7% (inactive)	25.8% (inactive)	104%	-67.1% (inactive)	129%	-0.507 (inactive)	-2.1e-05 (inactive)	0.00653 (inactive)	5.85% (inactive)	23.9% (inactive)
CCOC(=O)N1CCC(Nc2ncnc3c2cnn3-c2ccc(C)cc2C)CC1	684	-0.8% (inactive)	6.9% (inactive)	92.6%	-36.3% (inactive)	124%	-0.529 (inactive)	-4.5e-05 (inactive)	0.00533 (inactive)	3.02% (inactive)	-54.1% (inactive)
COc1ccc(C(=O)c2ccccc2)c(O)c1	585	-2.6% (inactive)	6.6% (inactive)	94.1%	1.3% (inactive)	97.5%	-0.443 (inactive)	2.6e-05 (inactive)	0.00543 (inactive)	-1.71% (inactive)	-8.45% (inactive)
CCCCNC(=O)C(C#N)c1nc2ccccc2nc1N1CCCC1 (centres undefined)	289	-6.5% (inactive)	22.5% (inactive)	78.4%	9% (inactive)	52.3%	-0.235 (inactive)	-1.3e-05 (inactive)	0.00359 (inactive)	16.3% (inactive)	14% (inactive)
O=C(COC(=O)c1ccccc1O)Nc1ccc(OC(F)F)cc1	674	5.1% (inactive)	-8.4% (inactive)	103%	-64.8% (inactive)	136%	-0.543 (inactive)	7.7e-06 (inactive)	0.00583 (inactive)	-13.8% (inactive)	-42.2% (inactive)
Cc1c(-n2c(CN3C(=O)c4ccccc4C3=O)nc3ccccc3c2=O)c(=O)n(-c2ccccc2)n1C	407	-8.4% (inactive)	-10.1% (inactive)	115%	77.1% (inactive)	95.8%	-0.619 (inactive)	1.1e-05 (inactive)	0.00583 (inactive)	5.03% (inactive)	24.9% (inactive)
COc1cc(OC)c(-c2nn3c(C4CCCCC4)nnc3s2)cc1OC	573	7.2% (inactive)	1.8% (inactive)	109%	-115% (inactive)	126%	-0.412 (inactive)	-5.9e-05 (inactive)	0.00604 (inactive)	12.8% (inactive)	16.9% (inactive)
Cc1ccc(C(C(=O)NC2CCCCC2)N(C(=O)c2csnn2)C2CCCC2)o1 (centres undefined)	514	-8.3% (inactive)	-9.5% (inactive)	103%	-68.9% (inactive)	112%	-0.547 (inactive)	1.5e-05 (inactive)	0.00533 (inactive)	14.4% (inactive)	47.6% (inactive)
C=C(C)Cn1c(N2CCN(CC)CC2)nc2c1c(=O)[nH]c(=O)n2C	441	14% (inactive)	-6.4% (inactive)	81.9%	12.3% (inactive)	104%	-0.528 (inactive)	-1.8e-05 (inactive)	0.00582 (inactive)	2.55% (inactive)	25.8% (inactive)
CC1(C)CC(=O)c2sc(NS(C)(=O)=O)nc2C1	638	-10.5% (inactive)	-16.8% (inactive)	104%	-56.1% (inactive)	106%	-0.533 (inactive)	-4.4e-05 (inactive)	0.00519 (inactive)	18.2% (inactive)	27.8% (inactive)
CCN(C1CCCCC1)S(=O)(=O)c1ccc(S(=O)(=O)N2CCN(CCC#N)CC2)cc1	870	3.3% (inactive)	8% (inactive)	102%	-28.6% (inactive)	108%	-0.584 (inactive)	-1.5e-05 (inactive)	0.00677 (inactive)	-5.6% (inactive)	52% (active)
COCCCn1nnnc1SCC(=O)Nc1nc(C)c(C)s1	435	-5.5% (inactive)	14.2% (inactive)	58.2%	-133% (inactive)	104%	-0.499 (inactive)	-5.5e-05 (inactive)	0.00473 (inactive)	2.9% (inactive)	9.02% (inactive)
COc1ccc(Cn2nnnc2C(c2cc3cc(C)cc(C)c3[nH]c2=O)N2CCOCC2)cc1 (centres undefined)	762	-12.9% (inactive)	33.9% (inactive)	113%	-9.5% (inactive)	108%	-0.51 (inactive)	-6.8e-05 (inactive)	0.00452 (inactive)	13.8% (inactive)	24.9% (inactive)
Cc1ccc(SC(C)c2nc(-c3ccccc3)no2)cc1 (centres undefined)	283	-7.5% (inactive)	8.1% (inactive)	105%	51.9% (active)	42.1%	-0.416 (inactive)	-4.5e-05 (inactive)	0.00449 (inactive)	-11.7% (inactive)	-42.5% (inactive)
